In assay [1] the target is Luciferin 4-monooxygenase (Photinus pyralis) (UniProt P08659). As to the kind of experiment: Biochemical firefly luciferase enzyme assay for NPC (AID 624030).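 Also: purified P. pyralis luciferase at 10 nM with luciferin and ATP substrate; series mostly up to about 59 µM; 0% = DMSO and -100% = full luciferase inhibition by PTC124 control; nearly all actives have a fitted effect of over 70% in size.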 The gist of the method:
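Purified P. pyralis luciferase at 10 nM in 50 mM Tris Acetate (final), luminescence read within 5 minutes of enzyme addition to compounds. Activity normalised to PTC124 versus DMSO; concentration-response curves classed by r2, magnitude and activity.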

The nature of assay [2]: S16 Schwann cell viability assay (CellTiter-Glo assay) (AID 624031).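 Also: cellular ATP luminescence as a viability measure; series mostly up to about 58 µM; plate controls were DMSO-treated cells for no effect and cell-free wells for full effect; nearly all actives have a fitted effect of over 70% in size.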 Summed up:
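CellTiter-Glo ATP luminescence counter-screen in untransfected S16 rat Schwann cells, 24h compound exposure at 37 degree Celsius after overnight seeding (500-750 cells/well); response scaled between cell-free wells and DMSO (0% activity), curves classed by r2 and magnitude.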

Assay [3] in a line: S16 Schwann cell PMP22 intronic element beta-lactamase assay (AID 624044; calls by dose curve; also: nearly all actives have a fitted effect of over 15% in size; also: potency is read from the fitted curve at half-maximal effect). The gist of the method:
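Beta-lactamase reporter under a PMP22 intronic regulatory element in stable S16 rat Schwann cells; 24 h compound exposure. 460 nm blue signal normalized between DMSO (0%) and potassium clavulanate, with 535 nm FRET tracking viability; curves classed by r2 and response.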

Assay [4] concerns the target Peroxisome proliferator-activated receptor gamma (Homo sapiens) (UniProt P37231). Description: qHTS assay for small molecule agonists of peroxisome proliferator-activated receptor gamma signaling (AID 588536; active = well fitted curve in the direction sought with a large enough effect in the signal ratio, with a control signal flat, not every such curve was filed as active; the % refers to the signal ratio;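 also: 0% = DMSO basal wells and 100% = rosiglitazone at 2 µM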). Summed up:
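Compound treatment: 16 h, 37 C, HEK293 GeneBLAzer cells. Detection: CCF4, 2 h RT. Values: Hill-fit EC50, efficacy as % of 2 uM rosiglitazone.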

The target in assay [5] is Vitamin D3 receptor (Homo sapiens) (UniProt P11473). As to the kind of experiment: qHTS assay for small molecule antagonists of vitamin D receptor signaling (AID 588541; calls by dose curve;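 also: receptor activated by calcitriol during compound treatment; series mostly up to about 77 µM; % is scaled to controls: 0 for no effect and ±100 for the full control effect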). Summed up: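 VDR-UAS-bla HEK293T cells in 2% charcoal-stripped FBS were stimulated with 1-alpha,25-dihydroxyvitamin D3 (3 nM final) plus compound for 16 h at 37 C. The beta-lactamase CCF4 readout was normalized to 50 nM agonist and DMSO, and Hill fits gave IC50.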
Vitamin D3 receptor (Homo sapiens), sequence (P11473 whole entry, looked up): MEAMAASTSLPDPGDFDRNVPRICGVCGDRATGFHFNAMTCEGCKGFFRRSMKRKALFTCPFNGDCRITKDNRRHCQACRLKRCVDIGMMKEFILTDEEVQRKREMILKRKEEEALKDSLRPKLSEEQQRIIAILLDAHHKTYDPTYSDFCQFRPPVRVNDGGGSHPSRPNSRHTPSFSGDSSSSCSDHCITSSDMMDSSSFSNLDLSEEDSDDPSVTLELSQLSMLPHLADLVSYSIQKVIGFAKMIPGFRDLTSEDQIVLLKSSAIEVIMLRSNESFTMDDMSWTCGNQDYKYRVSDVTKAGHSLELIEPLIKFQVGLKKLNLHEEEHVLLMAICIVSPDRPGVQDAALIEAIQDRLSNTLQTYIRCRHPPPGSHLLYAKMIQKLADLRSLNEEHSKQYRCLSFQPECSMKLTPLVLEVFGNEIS

The target is the same in assay [6]. Description: qHTS assay for small molecule agonists of vitamin D receptor signaling (AID 588543; calls by dose curve;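 also: 0% = DMSO basal and 100% = reference agonist control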). The gist of the method:
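Reporter cells (HEK293T, VDR-UAS-bla) were seeded in medium with 2% charcoal-stripped serum and incubated 5 h, then compounds in concentration series were added for 16 h at 37 °C. Stimulation was scaled between DMSO basal and 50 nM 1α,25-dihydroxyvitamin D3.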
For orientation: In qHTS, concentration-response curves come from the screen itself.

Assay [7] in a line: qHTS assay for small molecule agonists of retinoid X receptor alpha signaling (AID 588544; calls by dose curve;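 as to activation: 0% = DMSO basal wells and 100% = reference agonist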). Conditions: HEK293T RXRa-UAS-bla, beta-lactamase reporter, 18 h; 530 nm emission.
Assay [8] addresses Retinoic acid receptor RXR-alpha (Homo sapiens) (UniProt P19793). The description is as above.
Assay [9] addresses Thyroid hormone receptor beta (Homo sapiens) (UniProt P10828). As to the kind of experiment: qHTS assay for small molecule agonists of thyroid hormone receptor beta signaling (AID 588545; calls by dose curve). Summed up: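 Cells (2500/well) were seeded, incubated 4 hrs at 37 C, dosed with a compound series, incubated 18 hrs, loaded with CCF4 dye for 2 hrs at RT, then read for fluorescence. Data were scaled between DMSO (0%) and 10 nM T3 (100%).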

A short description of assay [10]: qHTS assay for small molecule antagonists of retinoid X receptor alpha signaling (AID 588546; active = well fitted inhibition curve with a large enough effect in the signal ratio, with a control signal flat, not every such curve was filed as active; the % refers to the signal ratio;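 also: cells stimulated with 9-cis-retinoic acid as agonist; % is scaled to controls: 0 for no effect and ±100 for the full control effect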). Conditions: HEK293T RXRa-UAS-bla, beta-lactamase ratio, antagonist mode; measured here: W530 green channel, cytotoxicity proxy. Summed up:
(§1)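 Beta-lactamase reporter inhibition, read as CCF4 fluorescence ratio (ex 405, em 460/530 nm) after 2 h at RT. HEK293T UAS-bla cells, 2500/well, were stimulated with 9-cis-RA at 500 or 100 nM final alongside test compound for 18 h at 37 C.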

The target in assay [11] is Retinoic acid receptor RXR-alpha (Homo sapiens) (UniProt P19793). The assay is described as above. Conditions: HEK293T RXRa-UAS-bla, beta-lactamase ratio, antagonist mode. The gist of the method:
as §1

Assay [12] concerns the target Thyroid hormone receptor beta (Homo sapiens) (UniProt P10828). As to the kind of experiment: qHTS assay for small molecule antagonists of thyroid hormone receptor beta signaling (AID 588547; active = well fitted inhibition curve with a large enough effect in the signal ratio, with a control signal flat, not every such curve was filed as active; the % refers to the signal ratio;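 also: cells stimulated with 0.4 nM T3 agonist during compound exposure; series mostly up to about 77 µM; % is scaled to controls: 0 for no effect and ±100 for the full control effect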). Conditions: TR-UAS-bla HEK293, beta-lactamase ratio, antagonist mode, 18 h. The gist of the method: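 TR-UAS-bla GripTite HEK293 cells in 2% charcoal/dextran FBS medium; compounds 0.59 nM to 92 uM with T3 at 0.4nM final, 18 h at 37 C. Beta-lactamase read by CCF4 fluorescence (460/530 nm); Hill fits gave IC50 and efficacy.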

Assay [13] in a line: S16 Schwann cell PMP22 intronic element firefly luciferase assay (AID 624032). Also: nearly all actives have a fitted effect of over 30% in size. Also: potency is read from the fitted curve at half-maximal effect. The gist of the method: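 Rat S16 Schwann cells stably carrying firefly luciferase driven by a PMP22 intronic element, in 10% FBS, treated 24 h at 37 C. ONE-Glo luminescence normalized to PTC124 control and DMSO (0%); curves classed by r2, magnitude and activity.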
In assay [14] the target is Glucocorticoid receptor (Homo sapiens) (UniProt P04150). As to the kind of experiment: qHTS assay for small molecule agonists of glucocorticoid receptor signaling (AID 588532; active = well fitted curve in the direction sought with a large enough effect in the signal ratio, with a control signal flat; the % refers to the signal ratio;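 also: 100% = dexamethasone at 0.1 µM and 0% = DMSO only wells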). Particulars: HeLa MMTV-bla, beta-lactamase ratio, agonist, 18 h; stronger effect = higher value; percent of dexamethasone control, DMSO zero. Summed up:
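MMTV-bla HeLa beta-lactamase reporter cells in 1% charcoal/dextran FBS medium, compounds up to 92 uM for 18 h at 37 C, CCF4 readout; normalized to 0.1 uM dexamethasone (100%), EC50 and efficacy from Hill fits.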

For assay [15] the target is unchanged. Description: qHTS assay for small molecule antagonists of glucocorticoid receptor signaling (AID 588533; active = well fitted inhibition curve with a large enough effect in the signal ratio, with a control signal flat, not every such curve was filed as active; the % refers to the signal ratio; also: potency is read from the fitted curve at half-maximal effect). Summed up: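 Antagonist-mode qHTS: compound titrations added to GRE-bla HeLa cells, then dexamethasone 2 nM final; 18 h, 37 C. CCF4 FRET fluorescence normalized to dexamethasone and DMSO; IC50 from Hill fit.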
Assay [16] is described as follows: qHTS assay for small molecule antagonists of peroxisome proliferator-activated receptor delta signaling (AID 588535; active = well fitted inhibition curve with a large enough effect in the signal ratio, with a control signal flat, not every such curve was filed as active; the % refers to the signal ratio;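 as to max response: cells co-treated with a PPAR-delta agonist as stimulator during compound exposure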). Particulars: HEK293T PPARd-UAS-bla, beta-lactamase FRET ratio, 18 h; 460 nm channel. Summed up: (§2)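 Fluorescence from CCF4-loaded GeneBLAzer PPAR-delta-UAS-bla HEK293T cells (2 hrs RT loading) quantified reporter inhibition after an 18 hr, 37 C compound exposure across a titration.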

Assay [17] addresses Peroxisome proliferator-activated receptor delta (Homo sapiens) (UniProt Q03181). Described as above. The gist of the method:
as §2

The structures appear in SMILES notation. Inconclusive results are not listed. Activity calls are given as the source filed them. Unless noted, calls follow the shape of the dose curve; as a rule, active = well fitted curve in the direction sought with a large enough effect; inconclusive = small, poorly fitted or top-dose-only effect, or another doubt; inactive = no such curve, though single readings can be large; an effect the other way counts as inactive or inconclusive.

Thyroid hormone receptor beta (Homo sapiens), sequence (P10828 whole entry, looked up): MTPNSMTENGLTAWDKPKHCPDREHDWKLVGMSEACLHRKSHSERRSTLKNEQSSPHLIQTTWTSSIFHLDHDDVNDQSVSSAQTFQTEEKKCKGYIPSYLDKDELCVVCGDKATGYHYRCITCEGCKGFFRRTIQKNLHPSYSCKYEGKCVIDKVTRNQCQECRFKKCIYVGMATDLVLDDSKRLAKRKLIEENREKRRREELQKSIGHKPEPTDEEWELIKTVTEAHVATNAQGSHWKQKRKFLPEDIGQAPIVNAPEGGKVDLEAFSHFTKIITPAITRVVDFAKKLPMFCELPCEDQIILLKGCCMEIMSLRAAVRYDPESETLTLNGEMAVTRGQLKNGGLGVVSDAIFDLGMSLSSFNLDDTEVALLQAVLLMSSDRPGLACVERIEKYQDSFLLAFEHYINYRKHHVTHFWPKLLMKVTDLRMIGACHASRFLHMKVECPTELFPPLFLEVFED
Retinoic acid receptor RXR-alpha (Homo sapiens), sequence (P19793 whole entry, looked up): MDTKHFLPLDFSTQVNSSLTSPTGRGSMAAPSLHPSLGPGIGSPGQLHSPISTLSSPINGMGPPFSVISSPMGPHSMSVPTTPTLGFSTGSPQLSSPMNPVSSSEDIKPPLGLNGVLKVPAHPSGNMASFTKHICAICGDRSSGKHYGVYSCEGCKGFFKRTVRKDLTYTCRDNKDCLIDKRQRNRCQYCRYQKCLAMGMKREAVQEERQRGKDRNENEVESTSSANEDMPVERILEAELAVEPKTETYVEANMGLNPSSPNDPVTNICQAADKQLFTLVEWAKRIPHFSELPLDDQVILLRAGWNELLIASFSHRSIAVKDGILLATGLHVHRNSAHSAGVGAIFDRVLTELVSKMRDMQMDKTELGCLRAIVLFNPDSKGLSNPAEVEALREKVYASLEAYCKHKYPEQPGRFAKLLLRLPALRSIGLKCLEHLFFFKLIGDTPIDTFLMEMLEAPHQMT
Luciferin 4-monooxygenase (Photinus pyralis), sequence (P08659 whole entry, looked up): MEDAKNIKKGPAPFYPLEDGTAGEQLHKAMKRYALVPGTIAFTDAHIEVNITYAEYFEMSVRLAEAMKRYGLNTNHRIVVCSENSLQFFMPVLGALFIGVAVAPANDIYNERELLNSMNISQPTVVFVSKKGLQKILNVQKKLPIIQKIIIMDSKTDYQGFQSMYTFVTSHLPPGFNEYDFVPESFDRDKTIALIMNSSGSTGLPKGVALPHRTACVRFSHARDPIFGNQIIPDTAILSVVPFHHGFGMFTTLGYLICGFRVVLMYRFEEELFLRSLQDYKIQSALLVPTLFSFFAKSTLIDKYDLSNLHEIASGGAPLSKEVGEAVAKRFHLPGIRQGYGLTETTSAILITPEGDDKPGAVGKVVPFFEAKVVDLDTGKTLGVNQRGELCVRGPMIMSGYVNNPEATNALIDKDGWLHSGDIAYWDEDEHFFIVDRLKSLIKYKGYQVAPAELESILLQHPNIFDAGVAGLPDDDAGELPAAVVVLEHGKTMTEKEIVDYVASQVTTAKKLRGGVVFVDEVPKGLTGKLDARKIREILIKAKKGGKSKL
Glucocorticoid receptor (Homo sapiens), sequence (P04150 whole entry, looked up): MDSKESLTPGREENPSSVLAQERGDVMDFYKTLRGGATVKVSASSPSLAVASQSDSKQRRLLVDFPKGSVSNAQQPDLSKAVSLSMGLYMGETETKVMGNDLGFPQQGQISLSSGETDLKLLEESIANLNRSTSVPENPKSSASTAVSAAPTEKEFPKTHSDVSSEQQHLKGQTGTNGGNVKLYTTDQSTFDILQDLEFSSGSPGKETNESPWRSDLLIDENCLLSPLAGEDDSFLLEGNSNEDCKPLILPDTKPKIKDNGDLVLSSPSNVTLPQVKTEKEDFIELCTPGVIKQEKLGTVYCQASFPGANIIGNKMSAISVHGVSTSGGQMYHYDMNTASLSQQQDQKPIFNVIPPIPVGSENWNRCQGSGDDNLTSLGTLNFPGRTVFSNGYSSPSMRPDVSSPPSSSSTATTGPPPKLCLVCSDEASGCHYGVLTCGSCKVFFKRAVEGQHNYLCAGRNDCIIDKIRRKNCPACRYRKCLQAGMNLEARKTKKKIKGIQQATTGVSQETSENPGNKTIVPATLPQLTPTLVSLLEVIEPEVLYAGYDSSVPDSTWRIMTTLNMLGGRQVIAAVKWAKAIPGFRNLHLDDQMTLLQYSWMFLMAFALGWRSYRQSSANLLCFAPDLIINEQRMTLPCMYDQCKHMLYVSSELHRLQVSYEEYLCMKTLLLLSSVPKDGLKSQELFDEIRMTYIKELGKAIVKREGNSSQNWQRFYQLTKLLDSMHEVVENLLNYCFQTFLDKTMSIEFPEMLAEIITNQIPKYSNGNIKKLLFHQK
Peroxisome proliferator-activated receptor gamma (Homo sapiens), sequence (P37231 whole entry, looked up): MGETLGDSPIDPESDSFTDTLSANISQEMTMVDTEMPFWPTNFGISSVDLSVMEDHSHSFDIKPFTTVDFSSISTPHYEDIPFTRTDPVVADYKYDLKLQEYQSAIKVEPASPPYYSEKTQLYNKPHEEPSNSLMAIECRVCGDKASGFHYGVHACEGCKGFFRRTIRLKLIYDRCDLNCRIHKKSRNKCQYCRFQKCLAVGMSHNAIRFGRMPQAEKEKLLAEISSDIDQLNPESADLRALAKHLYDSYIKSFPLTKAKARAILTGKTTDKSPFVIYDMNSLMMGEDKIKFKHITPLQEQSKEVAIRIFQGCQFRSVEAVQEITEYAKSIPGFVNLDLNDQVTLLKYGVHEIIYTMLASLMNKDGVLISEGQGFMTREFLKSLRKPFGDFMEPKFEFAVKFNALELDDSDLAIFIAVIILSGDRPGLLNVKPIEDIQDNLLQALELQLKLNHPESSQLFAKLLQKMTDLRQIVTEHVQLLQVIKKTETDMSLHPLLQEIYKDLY
Peroxisome proliferator-activated receptor delta (Homo sapiens), sequence (Q03181 whole entry, looked up): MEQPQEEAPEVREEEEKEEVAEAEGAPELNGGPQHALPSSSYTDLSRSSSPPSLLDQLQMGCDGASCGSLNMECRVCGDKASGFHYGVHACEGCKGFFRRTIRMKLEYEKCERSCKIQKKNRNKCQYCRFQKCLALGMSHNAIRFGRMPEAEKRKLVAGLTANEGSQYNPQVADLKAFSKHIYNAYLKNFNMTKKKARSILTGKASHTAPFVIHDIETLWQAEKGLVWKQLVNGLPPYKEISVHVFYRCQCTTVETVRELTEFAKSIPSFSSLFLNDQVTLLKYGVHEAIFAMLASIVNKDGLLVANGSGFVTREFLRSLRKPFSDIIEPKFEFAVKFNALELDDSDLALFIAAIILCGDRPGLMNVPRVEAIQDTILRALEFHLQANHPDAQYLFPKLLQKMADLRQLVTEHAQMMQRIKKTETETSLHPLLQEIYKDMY

In the case of `COc1ccc([C@@H]2CNC(=O)C2)cc1OC1CCCC1`, the compound was called inactive in [1] and in assay [2]. The Potency result in [3] is “inactive”.

With `O=C(O)C(=O)Nc1cccc(C2=NN=N[N]2)c1`, the outcome in assay [1] was inactive.

With `OC[C@@H](O)[C@@H](O)[C@H](O)[C@@H](O)CO`, the compound was classed as inactive in assay [4], in assay [5], in assay [6], in assay [8] and in assay [9]. Also, the max response is -9.11% in assay [7], -4.07% in assay [10] and -2% (inactive) in [11]. Further, the activity change % (negative = inhibition) in [12] was 1.79% (inactive).

For the compound `C[C@H]1C[C@H]2[C@@H]3CCC4=CC(=O)C=C[C@]4(C)[C@@H]3C(=O)C[C@]2(C)[C@@]1(O)C(=O)CO`, in [1], the call was inactive.

Consider `O=C1c2c(O)cccc2[C@@H]([C@@H]2O[C@H](CO)[C@@H](O)[C@H](O)[C@H]2O)c2cc(CO)cc(O)c21`, for which, in assay [1], the result was inactive.

In the case of `Nc1nc2c(c(=O)[nH]1)N(C=O)[C@H](CNc1ccc(C(=O)N[C@@H](CCC(=O)O)C(=O)O)cc1)CN2`, the outcome in assay [1] and in assay [2] was inactive. Further, the Potency entry in assay [13] and in assay [3] was “inactive” each time.

As for `COC1=C(OC)C(=O)C(CC=C(C)CCC=C(C)CCC=C(C)CCC=C(C)CCC=C(C)CCC=C(C)CCC=C(C)CCC=C(C)CCC=C(C)CCC=C(C)C)=C(C)C1=O`, in [1], the call was inactive.

On to `C[C@]12CC[C@@H]3c4ccc(O)cc4CC[C@H]3[C@H]1CC[C@H]2O`, for which the activation in assay [14] was -15.8% (inactive). In addition, in assay [15], the Potency is 15.8 µM (active). Moreover, the max response was -15.7% in assay [16], 14% in assay [7], 6.57% in assay [10] and -12.2% (inactive) in assay [11]. Further, the call in [17], in assay [4], in assay [5], in assay [6], in assay [8] and in [9] was inactive. In addition, the activity change % (negative = inhibition) in [12] is -1.66% (inactive).

Turning to `C#CCC(Cc1cnc2nc(N)nc(N)c2n1)c1ccc(C(=O)N[C@@H](CCC(=O)O)C(=O)O)cc1` (some centres not stated), the result in assay [1] was inactive.

Regarding `CCC(C(=O)O)C1CCC(C)C(C(C)C(O)C(C)C(=O)C(CC)C2OC3(C=CC(O)[C@@]4(CC[C@](C)(C5CC[C@@](O)(CC)C(C)O5)O4)O3)C(C)CC2C)O1` (some centres not stated), the compound was called inactive in assay [1].

As for `CCCCCCCCCCCC(CC1OC(=O)C1CCCCCC)OC(=O)C(CC(C)C)NC=O` (configuration not stated), the outcome in [1] was inactive. The Potency in assay [13] is 7.21 µM (active); in assay [3] it was 12.6 µM (active).

With `OCC(O)C(O)C(O)CO` (configuration not stated), the outcome in [1] and in assay [2] was inactive. The Potency entry in assay [13] and in [3] was “inactive” each time.

The values above are taken from PubChem BioAssay (NCATS).
